Drawing on PMC11062922 (Nature Chemical Biology, 2023), this text covers potency estimated from few doses for six compounds.

What all share (parameters): species or system human, MV4-11 + K-562 + COLO205 + SK-N-BE2 + OVCAR-8
The test system of one assay is ACVR1B. Particulars: read-out: apparent Kd, n = 1.
The next assay concerns CAMK4. As to conditions: read-out: apparent Kd; compound concentrations: 100 nM and 1000 nM (sheet 'Samples'), CATDS: 0.20736458349595299; n = 1.
The test system of the next assay is COX5A. Particulars: read-out: apparent Kd; compound concentrations: 100 nM and 1000 nM (sheet 'Samples'), CATDS: 0.27607589651393999; n = 1.
A further assay deals with DDR1. As to conditions: read-out: apparent Kd, n = 1.
The next assay has as its system BRAF. Particulars: read-out: apparent Kd; compound concentrations: 100 nM and 1000 nM (sheet 'Samples'), CATDS: 0.43506507859715299; n = 1.
The next assay relates to CDC42BPG. As to conditions: read-out: apparent Kd; compound concentrations: 100 nM and 1000 nM (sheet 'Samples'), CATDS: 0.27820560825635698; n = 1.
For the next assay, the system named is ADCK3. Particulars: read-out: apparent Kd; compound concentrations:100 nM and 1000 nM (sheet 'Samples'); n = 1.
For another assay, the system named is MAPKAPK2. As to conditions: read-out: apparent Kd, n = 1.
The subject of a further assay is PKN3. As to conditions: read-out: apparent Kd; compound concentrations:100 nM and 1000 nM (sheet 'Samples'); n = 1.
Another assay deals with RIPK2. Particulars: read-out: apparent Kd; compound concentrations:100 nM and 1000 nM (sheet 'Samples'); n = 1.
A further assay has as its system SPR. As to conditions: read-out: apparent Kd; compound concentrations:100 nM and 1000 nM (sheet 'Samples'); n = 1.
A further assay relates to TESK2. As to conditions: read-out: apparent Kd; compound concentrations:100 nM and 1000 nM (sheet 'Samples'); n = 1.
The subject of another assay is TGFBR2. As to conditions: read-out: apparent Kd; compound concentrations:100 nM and 1000 nM (sheet 'Samples'); n = 1.
Another assay deals with TTK. Particulars: read-out: apparent Kd; compound concentrations:100 nM and 1000 nM (sheet 'Samples'); n = 1.
A further assay concerns CSNK1A1. As to conditions: read-out: apparent Kd, n = 1.
Another assay deals with CSNK1D. As to conditions: read-out: apparent Kd, n = 1.
The test system of the next assay is CSNK1E. As to conditions: read-out: apparent Kd, n = 1.
The next assay has as its system DDR2. As to conditions: read-out: apparent Kd; compound concentrations: 100 nM and 1000 nM (sheet 'Samples'), CATDS: 4.1041053531745197E-2; n = 1.
For the next assay, the system named is GAK. Particulars: read-out: apparent Kd; compound concentrations: 100 nM and 1000 nM (sheet 'Samples'), CATDS: 5.7317399451807E-2; n = 1.
A further assay deals with MAPK10. As to conditions: read-out: apparent Kd; compound concentrations: 100 nM and 1000 nM (sheet 'Samples'), CATDS: 0.179195319148265; n = 1.
Another assay deals with MAPK11. Particulars: read-out: apparent Kd; compound concentrations: 100 nM and 1000 nM (sheet 'Samples'), CATDS: 5.6945469434317497E-2; n = 1.
A further assay concerns MAPK14. As to conditions: read-out: apparent Kd; compound concentrations: 100 nM and 1000 nM (sheet 'Samples'), CATDS: 0.23382543991059199; n = 1.
For another assay, the system named is MAPK8. As to conditions: read-out: apparent Kd; compound concentrations: 100 nM and 1000 nM (sheet 'Samples'), CATDS: 5.2366017866035799E-2; n = 1.
Another assay has as its system MAPK9. As to conditions: read-out: apparent Kd; compound concentrations: 100 nM and 1000 nM (sheet 'Samples'), CATDS: 0.113637290114738; n = 1.
In the next assay the test system is NLK. As to conditions: read-out: apparent Kd; compound concentrations: 100 nM and 1000 nM (sheet 'Samples'), CATDS: 5.1907933882023798E-2; n = 1.
The test system of a further assay is RIPK3. Particulars: read-out: apparent Kd; compound concentrations: 100 nM and 1000 nM (sheet 'Samples'), CATDS: 4.0216087331075998E-2; n = 1.
The next assay has as its system SIK3. Particulars: read-out: apparent Kd; compound concentrations: 100 nM and 1000 nM (sheet 'Samples'), CATDS: 4.1962261561680501E-2; n = 1.
For the next assay, the system named is ACVR2B. Particulars: read-out: apparent Kd; compound concentrations:100 nM and 1000 nM (sheet 'Samples'); n = 1.
Another assay concerns TAOK1. Particulars: read-out: apparent Kd; compound concentrations:100 nM and 1000 nM (sheet 'Samples'); n = 1.
The test system of a further assay is ATM. As to conditions: read-out: apparent Kd; compound concentrations: 100 nM and 1000 nM (sheet 'Samples'), CATDS: 0.55136512573741903; n = 1.
Another assay concerns PIP4K2C. Particulars: read-out: apparent Kd; compound concentrations: 100 nM and 1000 nM (sheet 'Samples'), CATDS: 0.19748549423912701; n = 1.
The subject of another assay is PRKAG2. As to conditions: read-out: apparent Kd; compound concentrations: 100 nM and 1000 nM (sheet 'Samples'), CATDS: 0.19909509316552701; n = 1.
Setting [1] is: compound concentrations:100 nM and 1000 nM (sheet 'Samples').

Where two headings read alike, the source gives them in different places.

For `COc1ccc2cc(-c3c(-c4ccncc4)nc(-c4ccc(S(C)=O)cc4)n3C)ccc2c1` (stereo not shown) [SB-437013], the potency estimated from few doses with ACVR1B (compound concentrations: 100 nM and 1000 nM (sheet 'Samples'), CATDS: 0.34398750715430798) was 810 nM; in the assay with CAMK4 it was 2240 nM; with COX5A, 1190 nM; in the assay with DDR1 (compound concentrations: 100 nM and 1000 nM (sheet 'Samples'), CATDS: 0.21513236479032799), 2040 nM.

As for `CN(C)CCOc1ccc(-c2cc(-c3ccc4c(c3)CCC4=NO)c(-c3ccncc3)o2)cc1.Cl` [SB-682330-A], the potency estimated from few doses is 1130 nM in the assay with ACVR1B (compound concentrations: 100 nM and 1000 nM (sheet 'Samples'), CATDS: 0.32185082744978499); 644 nM in the assay on BRAF; 1600 nM with CDC42BPG.

Turning to `Cl.Cl.Oc1cc(-c2nc(-c3ccccc3)[nH]c2-c2ccncc2)ccc1Cl.Oc1cc(-c2nc(-c3ccccc3)[nH]c2-c2ccncc2)ccc1Cl` [SB-386023-B], the potency estimated from few doses is 968 nM in the assay with ACVR1B (setting [1]); 373 nM in the assay with ADCK3; 1840 nM in the assay with DDR1 (setting [1]); 1700 nM in the assay with MAPKAPK2 (setting [1]); 1020 nM in the assay with PKN3; 192 nM in the assay with RIPK2. The potency estimated from few doses in the assay with SPR was 422 nM; in the assay on TESK2, 1470 nM; in the assay with TGFBR2 it was 2050 nM; with TTK, 1600 nM.

Take `NC(=O)c1ccc2c(-c3ccnc(NCCCO)n3)c(-c3ccc(F)cc3)nn2c1` [GW581744X]: the potency estimated from few doses in the assay on ACVR1B (compound concentrations: 100 nM and 1000 nM (sheet 'Samples'), CATDS: 5.1726105609422098E-2) is 678 nM; in the assay with CSNK1A1 (compound concentrations: 100 nM and 1000 nM (sheet 'Samples'), CATDS: 4.4417171665787201E-2) it was 1210 nM; in the assay with CSNK1D (compound concentrations: 100 nM and 1000 nM (sheet 'Samples'), CATDS: 0.12647868619351901) it was 70.3 nM; in the assay on CSNK1E (compound concentrations: 100 nM and 1000 nM (sheet 'Samples'), CATDS: 7.8439067124282905E-2) it was 202 nM; in the assay with DDR1 (compound concentrations: 100 nM and 1000 nM (sheet 'Samples'), CATDS: 4.5461807893970897E-2), 1100 nM; in the assay with DDR2 it was 1740 nM. Also, the potency estimated from few doses in the assay on GAK is 485 nM; with MAPK10, 38 nM; in the assay with MAPK11, 495 nM; in the assay with MAPK14 it was 25.3 nM; in the assay on MAPK8, 651 nM; in the assay with MAPK9, 86.9 nM. The potency estimated from few doses was 48 nM in the assay on MAPKAPK2 (compound concentrations: 100 nM and 1000 nM (sheet 'Samples'), CATDS: 0.15591620581864199); 670 nM in the assay with NLK; 1940 nM with RIPK3; 1560 nM in the assay with SIK3.

As to `Nc1nc(-c2ccccn2)c(-c2ccnc3ccccc23)s1` [GW548057X], the potency estimated from few doses with ACVR1B (setting [1]) is 76.2 nM; in the assay with ACVR2B, 1790 nM; with CSNK1A1 (setting [1]) it was 893 nM; in the assay on CSNK1D (setting [1]), 1800 nM; in the assay on CSNK1E (setting [1]), 2100 nM; with TAOK1, 1700 nM.

As for `NC(=O)c1cc(-c2ccncc2)cc(-c2ccccc2)c1N` [GSK625137A], the potency estimated from few doses with ACVR1B (compound concentrations: 100 nM and 1000 nM (sheet 'Samples'), CATDS: 0.24390652724185299) was 1010 nM; in the assay with ATM, 223 nM; in the assay with PIP4K2C, 1780 nM; with PRKAG2 it was 1730 nM.
